Shown are actives, neighbours in structure and some others; about 9.2% of the full set was active somewhere.
NPC1 prom act: qHTS Assay for NPC1 Promoter Activators; Huh7 NPC1 promoter luciferase reporter, 24 h; Potency, µM (highest dose often 9.22 µM), for inactives: at the top dose activation, actives largely listed as activators; 320,000 tested, 2.4% active; AID 485313, 2010; also: % of control where 0% means no effect; nearly all actives have a fitted effect of over 60% in size
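Huh7 reporter cells (NPC1 promoter driving luciferase) are dosed with compound for 24 h at 37 °C, 5% CO2; luciferase detection reagent is then added and luminescence measured after 10 min at ambient temperature.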
ELG1 genotox: qHTS screen for small molecules that induce genotoxicity in human embryonic kidney (HEK293T) cells expressing luciferase-tagged ELG1 | HEK293T ELG1-luciferase reporter, luminescence, 16 h | Potency, µM (highest dose often 46 µM), for inactives: at the highest dose activity change, positive = activation, actives largely listed as activators | 330,000 tested, 1.3% active | AID 504466, 2011; also: % of control where 0% means no effect; nearly all actives have a fitted effect of over 60% in size
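Cells (2,000/well) expressing the ELG1-luciferase fusion are dosed by pin tool and kept 16 hr at 37 °C, 5% CO2. Signal comes from ONE-Glo luciferase reagent after 30 min at room temperature.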
ELG1 DNA repair: qHTS screen for small molecules that inhibit ELG1-dependent DNA repair in human embryonic kidney (HEK293T) cells expressing luciferase-tagged ELG1 | HEK293T ELG1-luciferase reporter, luminescence, 16 h; DNA damage induced by 5-fluorouridine | Potency, µM (highest dose often 46.1 µM), without a hit: top-dose activity change, negative = inhibition, actives largely listed as inhibitors | 330,000 tested, 2.3% active; also: % is scaled to controls: 0 for no effect and ±100 for the full control effect; nearly all actives have a fitted effect of over 55% in size
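Reporter activity after DNA damage by 5-fluorouridine is monitored. Compound-treated cells incubate 16 hr at 37 °C, then ONE-Glo is added for 30 min before luminescence reading.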
SMN2 splice enh: qHTS Assay for Enhancers of SMN2 Splice Variant Expression; Potency, µM (doses to about 46.1 µM), inactives show at the highest dose activity change, positive = activation, actives largely listed as activators; 210,000 tested, 2.8% active; HEK293 SMN2-luciferase splicing reporter, luminescence, 30-36 h; also: % of control where 0% means no effect; nearly all actives have a fitted effect of over 55% in size
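qHTS luciferase splicing reporter: luminescence rises when SMN2 exon 7 is included in transfected HEK293 cells. Compound exposure lasted 30-36 h at 37C, with 4.5 mM final sodium butyrate as control, followed by a ONE-Glo read.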
Rab9 prom act: qHTS Assay for Rab9 Promoter Activators; Huh7 Rab9 promoter-luciferase reporter, luminescence, 24 h; Potency, µM (top dose mostly 9.22 µM), inactives show at the highest dose activation, negative = inhibition, actives largely listed as activators; 320,000 tested, 2.8% active; also: % of control where 0% means no effect; nearly all actives have a fitted effect of over 60% in size
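Huh7 cells stably carrying Rab9 promoter–luciferase reporter, plated 1500 cells/well, compound added after 2 h and incubated 24 h at 37 °C; luciferase luminescence then read after 10 min with detection reagent.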
FLuc modulator: qHTS profiling assay for firefly luciferase inhibitor/activator using purifed enzyme and Km concentrations of substrates (counterscreen for miR-21 project); Luciferin 4-monooxygenase (Photinus pyralis), P08659; purified FLuc, Km substrates, luminescence inhibition; Potency, µM (highest dose often 57.5 µM), without a hit: at the highest dose activity change, negative = inhibition, usual class: inhibitors; 360,000 tested, 6.9% active; AID 588342, 2011;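 also: plate controls were vehicle for no effect and reference inhibitor for full effect; nearly all actives have a fitted effect of over 55% in size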
Target sequence (P08659 whole entry, looked up): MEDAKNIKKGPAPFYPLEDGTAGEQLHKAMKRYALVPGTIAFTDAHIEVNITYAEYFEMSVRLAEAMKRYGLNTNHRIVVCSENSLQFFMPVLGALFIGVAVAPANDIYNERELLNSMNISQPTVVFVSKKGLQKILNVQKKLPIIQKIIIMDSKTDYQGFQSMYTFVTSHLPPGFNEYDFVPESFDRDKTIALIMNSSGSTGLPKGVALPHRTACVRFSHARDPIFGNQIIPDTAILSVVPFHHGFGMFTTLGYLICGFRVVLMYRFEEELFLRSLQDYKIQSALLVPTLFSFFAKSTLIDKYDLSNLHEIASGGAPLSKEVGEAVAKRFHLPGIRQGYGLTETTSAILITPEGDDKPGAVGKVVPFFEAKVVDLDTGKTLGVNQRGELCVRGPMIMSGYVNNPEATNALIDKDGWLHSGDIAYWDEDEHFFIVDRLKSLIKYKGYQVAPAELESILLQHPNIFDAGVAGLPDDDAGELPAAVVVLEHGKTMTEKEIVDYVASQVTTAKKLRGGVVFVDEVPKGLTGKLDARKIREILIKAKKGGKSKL
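Biochemical qHTS of compounds, final roughly 60 µM downward over six points, against 10 nM purified firefly luciferase using Km concentrations of substrates (10 uM D-luciferin, 10 uM ATP) in Tris acetate pH 7.5 buffer; luminescence output.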
ELG1 FLuc counter: qHTS screen for small molecules that inhibit ELG1-dependent DNA repair: Hit Confirmation in Cell-Based Luciferin Assay | shares compounds with ELG1 DNA repair | cell-free firefly luciferase luminescence counter-screen, ViewLux | Potency, µM (titrated, usually from 46.1 µM), without a hit: at the top dose activity change, negative = inhibition, most hits filed as inhibitors | 350 tested, 3% active | AID 624247, 2012; also: % is scaled to controls: 0 for no effect and ±100 for the full control effect
ELG1-Luc inh: HTS assay for small molecules that inhibit ELG1-dependent DNA repair in human embryonic kidney (HEK293T) cells expressing luciferase-tagged ELG1: Hit Confirmation | shares compounds with ELG1 DNA repair | HEK293T ELG1-luciferase levels, luminescence; cells co-treated with 5-fluorouridine | Potency, µM (top dose mostly 46.1 µM), for inactives: at the highest dose activity change, negative = inhibition, actives largely listed as inhibitors | 670 tested, 68% active | AID 624248, 2012; also: % is scaled to controls: 0 for no effect and ±100 for the full control effect; nearly all actives have a fitted effect of over 55% in size
ELG1 MMS Luc: MMS-stimulated human ELG1 repair inhibition, confirmed; HEK293T luciferase-tagged ELG1 level, MMS stimulated; shares compounds with ELG1 DNA repair; AID 624249; 670 tested, 53% active; Potency, µM (titrated, usually from 46.1 µM), without a hit: at the highest dose activity change, negative = inhibition, hits mostly inhibitors; also: % is scaled to controls: 0 for no effect and ±100 for the full control effect; nearly all actives have a fitted effect of over 60% in size
ELG1 5FU viab: qHTS screen for small molecules that inhibit ELG1-dependent DNA repair: Hit Confirmation with 5FU Viability; AID 624250, 2012; cell viability with 5-FU, ELG1-dependent repair; Potency, µM (doses to about 46.1 µM), for the others: top-dose activity change, negative = viability loss, hits mostly cytotoxic; shares compounds with ELG1 DNA repair; 670 tested, under 10 active;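 also: ELG1-luc HEK293T cells cotreated with 5-fluorouridine at 10 µM final; viability measured 16 h after compound addition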
ELG1 MMS viab: qHTS screen for small molecules that inhibit ELG1-dependent DNA repair: Hit Confirmation with MMS Viability. shares compounds with ELG1 DNA repair. Cell viability with MMS, ELG1-dependent DNA repair. Potency, µM (titrated, usually from 46.1 µM), without a hit: at the highest dose activity change, negative = viability loss, hits mostly cytotoxic. 670 tested, 33% active. AID 624251, 2012;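 also: ELG1-luc HEK293T cells co-treated with 10 µM MMS; viability read 16 h after compound addition; % is scaled to controls: 0 for no effect and ±100 for the full control effect; nearly all actives have a fitted effect of over 60% in size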
ELG1 unstim viab: qHTS screen for small molecules that inhibit ELG1-dependent DNA repair: Hit Confirmation with Unstimulated Viability Assay; shares compounds with ELG1 DNA repair; 900 tested, 8% active; cell viability counter-screen, unstimulated, luminescence; Potency, µM (doses to about 45.9 µM), without a hit: at the top dose activity change, negative = loss of viability, actives largely listed as cytotoxic;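 also: compound exposure lasted 16 hours before reading; % is scaled to controls: 0 for no effect and ±100 for the full control effect; nearly all actives have a fitted effect of over 55% in size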
FLuc biochem: qHTS screen for small molecules that inhibit ELG1-dependent DNA repair: Hit Confirmation in Biochemical Luciferin Assay; 350 tested, 10% active; shares compounds with ELG1 DNA repair; Potency, µM (highest dose often 57.5 µM), without a hit: top-dose activity, negative = inhibition, hits mostly inhibitors; purified firefly luciferase, luminescence counter-screen; also: % is scaled to controls: 0 for no effect and ±100 for the full control effect
An asterisk follows results filed as active; ? = inconclusive; . = no result given; [ ] = another dose, or the depositor's remark. Calls follow the shape of the dose curve; as a rule, active = well fitted curve in the direction sought with a large enough effect; inconclusive = small, poorly fitted or top-dose-only effect, or another doubt; inactive = no such curve, though single readings can be large; an effect the other way counts as inactive or inconclusive. Potency is read from the fitted curve at half-maximal effect.

SMILES	NPC1 prom act	ELG1 genotox	ELG1 DNA repair	SMN2 splice enh	Rab9 prom act	FLuc modulator	ELG1-Luc inh	ELG1 MMS Luc	ELG1 5FU viab	ELG1 MMS viab	ELG1 unstim viab	others
CC1=C(C(=O)OCc2ccc3c(c2)OCO3)C(c2ccccc2OCc2ccccc2)NC(=O)N1 (configuration not stated)	7%	-31%	16µM*	-24%	0%	-1%	22µM*	?	1%	-12%	?	ELG1 FLuc counter=-7%;FLuc biochem=-8%
CCC1CCCCN1C(=O)COC(=O)COc1ccc(Br)cc1 (configuration not stated)	.	0%	1%	.	.	.	.	.	.	.	.
O=C(N/N=C\c1ccc(Cl)s1)C1COc2ccccc2O1 (configuration not stated)	-17%	1%	?	.	2%	-15%	.	.	.	.	.
Cc1cc(NC(=O)c2cnn3c(C(F)F)cc(C4CC4)nc23)no1	-3%	2%	-10%	21%	-9%	0%	?	-3%	-1%	-6%	-12%	ELG1 FLuc counter=1%;FLuc biochem=-5%
Nc1ccc(C(=O)N/N=C/c2cn(Cc3ccc(F)cc3)c3ccccc23)cc1	0%	0%	-7%	.	3%	?	.	.	.	.	.
COc1ccc(-c2cn(Cc3ccc(C(=O)c4ccccc4)cc3)nn2)cc1	?	18µM*	?	.	?	11µM*	.	.	.	.	?
CC(=O)N1c2ccc(S(=O)(=O)N3CCC(C(=O)N4CCN(c5cc(Cl)ccc5C)CC4)CC3)cc2CC1C (configuration not stated)	-6%	-13%	?	.	-5%	-2%	14µM*	?	5%	-4%	?	ELG1 FLuc counter=-13%;FLuc biochem=-14%
CCOc1ccc(C(C(=O)NC2CCCC2)N(C(=O)c2snc(C(N)=O)c2N)c2cccc(O)c2)cc1 (configuration not stated)	2%	-13%	4.6µM*	.	0%	-2%	2µM*	?	?	-8%	?
CC(C)Cn1c(N)c(C(=O)COC(=O)c2ccccc2Cl)c(=O)n(C)c1=O	-5%	-10%	?	-11%	-6%	-4%	.	.	.	.	.
Cc1csc(NC(=O)c2ccc(S(=O)(=O)N3CCCC3)cc2)n1	18%	-3%	-12%	.	18%	?	.	.	.	.	.
CCCCn1c(N)c(-c2nc3ccccc3o2)c2c([N+](=O)[O-])nn(C)c(=O)c21	-3%	-1%	?	0%	-5%	6%	?	9%	?	12%	0%
CC(=O)c1cn(CC(=O)Nc2ccc(C)c(C)c2)c2ccccc12	-12%	-5%	2.1µM*	-38%	-12%	1%	-10%	?	-4%	?	-4%
CCOc1ccc(-c2[nH]ncc2-c2ccc(OC)c(OC)c2)c(O)c1	-33%	-26%	2.3µM*	-12%	-15%	1%	13µM*	?	-4%	?	?
CCOCCCNC(=O)c1ccccc1OC1CCN(S(C)(=O)=O)CC1	0%	0%	7%	.	-2%	-2%	.	.	.	.	.
C=CCn1c(C)cc(C(=O)COc2ccc(N(C)S(=O)(=O)c3ccc(NC(C)=O)cc3)cc2)c1C	.	-6%	?	.	.	.	.	.	.	.	.
Cc1ccc(NC(=O)CCc2nnc3ccc(N4CCC(C)CC4)nn23)nc1	-4%	5%	2.9µM*	.	-7%	0%	4.4µM*	29%	?	0%	?
COC(=O)c1ccc2c(=O)n(CCCCCC(=O)N3CCN(c4ccccc4)CC3)c(=O)[nH]c2c1	-2%	-32%	7.3µM*	-27%	-2%	-12%	8.9µM*	7.9µM*	?	10µM*	20µM*	ELG1 FLuc counter=22µM*;FLuc biochem=-2%
COc1cc(NC(=O)CCc2nnc3ccc(NCc4ccco4)nn23)cc(OC)c1	-2%	11%	-3%	.	1%	1%	.	.	.	.	.
Nc1ccccc1NC(=O)c1ccc(CNC(=O)OCc2cccnc2)cc1	.	.	.	.	.	.	.	.	.	.	?	ELG1 FLuc counter=136%;FLuc biochem=-4%
Cc1cccc(N2CCN(C3=NC(=O)/C(=C\c4cn[nH]c4-c4ccccc4)S3)CC2)c1	-3%	1%	2.3µM*	-11%	-9%	1%	1.4µM*	11µM*	?	?	?	ELG1 FLuc counter=19%;FLuc biochem=-2%
N#Cc1c(NC(=O)CSC2=NCCS2)sc2c1CCCC2	1%	-5%	?	-24%	-1%	-18%	.	.	.	.	.
